Laboratory results reported in PubChem BioAssay (NCATS).
Inconclusive results are not listed. Unmarked numbers belong to inactive results. The source made the active and inactive calls. Calls follow the shape of the dose curve; as a rule, active = well fitted curve in the direction sought with a large enough effect; inconclusive = small, poorly fitted or top-dose-only effect, or another doubt; inactive = no such curve, though single readings can be large; an effect the other way counts as inactive or inconclusive.

Tests used:
[1] = Quantitative High-Throughput drug screen in 47 multiple myeloma cell lines against the NCATS MIPE library collection: KMS12PE_JCRB cell viability assay (AID 1918972); also: nearly all actives have a fitted effect of over 30% in size; also: potency is read from the fitted curve at half-maximal effect
In short: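 Myeloma cell lines, 500 cells per well, exposed to MIPE 4.0 library compounds for 48 h at 37C, 5% CO2. Viability from ATP by CellTiter-Glo luminescence; normalised to DMSO (100%) and media-only (0%) wells.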

[2] = Quantitative High-Throughput drug screen in 47 multiple myeloma cell lines against the NCATS MIPE library collection: KMS20_JCRB cell viability assay (AID 1918973); also: nearly all actives have a fitted effect of over 45% in size; also: potency is read from the fitted curve at half-maximal effect
In short: (§1)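 Steps: seed 500 cells per well; pin-transfer MIPE 4.0 library; incubate 48 h at 37C, 5% CO2, humidified; add CellTiter-Glo, 5 min room temperature; read luminescence.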

[3] = Quantitative High-Throughput drug screen in 47 multiple myeloma cell lines against the NCATS MIPE library collection: MMM1_PLB cell viability assay (AID 1918976); also: nearly all actives have a fitted effect of over 35% in size; also: potency is read from the fitted curve at half-maximal effect
In short: (§2)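 500 cells/well per myeloma line exposed to pinned MIPE 4.0 compounds for 48 h at 37 °C, 5% CO2. Viability read as ATP by CellTiter-Glo luminescence, normalised to DMSO-only (100%) and media-only (0%) wells.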

[4] = Quantitative High-Throughput drug screen in 47 multiple myeloma cell lines against the NCATS MIPE library collection: NCIH929_DSMZ cell viability assay (AID 1918978); also: nearly all actives have a fitted effect of over 35% in size; also: potency is read from the fitted curve at half-maximal effect
In short: as §2

[5] = Quantitative High-Throughput drug screen in 47 multiple myeloma cell lines against the NCATS MIPE library collection: KMS28PE_JCRB cell viability assay (AID 1918983); also: nearly all actives have a fitted effect of over 35% in size; also: potency is read from the fitted curve at half-maximal effect
In short: as §2

[6] = Quantitative High-Throughput drug screen in 47 multiple myeloma cell lines against the NCATS MIPE library collection: L363_DSMZ cell viability assay (AID 1918984); settings: L363 myeloma viability, CellTiter-Glo ATP luminescence, 48 h; viability (% of control): at 45.8 µM (top of the series); also: nearly all actives have a fitted effect of over 40% in size; also: potency is read from the fitted curve at half-maximal effect
In short: as §2

[7] = Quantitative High-Throughput drug screen in 47 multiple myeloma cell lines against the NCATS MIPE library collection: OCIMY5_PLB cell viability assay (AID 1918988); also: potency is read from the fitted curve at half-maximal effect; nearly all actives have a fitted effect of over 65% in size
In short: as §2

[8] = Quantitative High-Throughput drug screen in 47 multiple myeloma cell lines against the NCATS MIPE library collection: OPM1_PLB cell viability assay (AID 1918989); also: nearly all actives have a fitted effect of over 40% in size; also: potency is read from the fitted curve at half-maximal effect
In short: as §2

[9] = Quantitative High-Throughput drug screen in 47 multiple myeloma cell lines against the NCATS MIPE library collection: U266_ATCC cell viability assay (AID 1919864); also: nearly all actives have a fitted effect of over 35% in size; also: potency is read from the fitted curve at half-maximal effect
In short: as §2

[10] = Quantitative High-Throughput drug screen in 47 multiple myeloma cell lines against the NCATS MIPE library collection: KMS21BM_JCRB cell viability assay (AID 1918974); settings: ATP luminescence, 48 h; viability: at 45.8 µM (top of the series); also: potency is read from the fitted curve at half-maximal effect
In short: as §1

[11] = Quantitative High-Throughput drug screen in 47 multiple myeloma cell lines against the NCATS MIPE library collection: OCIMY1_PLB cell viability assay (AID 1918979); also: nearly all actives have a fitted effect of over 35% in size; also: potency is read from the fitted curve at half-maximal effect
In short: as §2

[12] = Quantitative High-Throughput drug screen in 47 multiple myeloma cell lines against the NCATS MIPE library collection: SKMM1_PLB cell viability assay (AID 1919863); settings: SKMM1 myeloma viability, CellTiter-Glo ATP, 48 h; viability: stronger effect = lower value; also: nearly all actives have a fitted effect of over 35% in size; also: potency is read from the fitted curve at half-maximal effect
In short: as §2

[13] = Quantitative High-Throughput drug screen in 47 multiple myeloma cell lines against the NCATS MIPE library collection: MOLP8_DSMZ cell viability assay (AID 1918977); also: nearly all actives have a fitted effect of over 45% in size; also: potency is read from the fitted curve at half-maximal effect
In short: as §2

[14] = Quantitative High-Throughput drug screen in 47 multiple myeloma cell lines against the NCATS MIPE library collection: MM1S_ATCC cell viability assay (AID 1918980); also: potency is read from the fitted curve at half-maximal effect; nearly all actives have a fitted effect of over 45% in size
In short: as §2

[15] = Quantitative High-Throughput drug screen in 47 multiple myeloma cell lines against the NCATS MIPE library collection: OCIMY7_PLB cell viability assay (AID 1918987); settings: OCI-MY7 myeloma viability, CellTiter-Glo ATP, 48 h; viability (% of DMSO): at 45.8 µM (top of the series); also: potency is read from the fitted curve at half-maximal effect; nearly all actives have a fitted effect of over 65% in size
In short: as §2

[16] = Quantitative High-Throughput drug screen in 47 multiple myeloma cell lines against the NCATS MIPE library collection: KMS26_JCRB cell viability assay (AID 1918975); also: nearly all actives have a fitted effect of over 45% in size; also: potency is read from the fitted curve at half-maximal effect
In short: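 Luminescent ATP measurement with CellTiter-Glo gives viability, scaled between DMSO-only wells (100%) and media-only wells (0%). Cells, 500 per well, faced library compounds for 48 hours at 37C.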

[17] = Quantitative High-Throughput drug screen in 47 multiple myeloma cell lines against the NCATS MIPE library collection: MM1R_ATCC cell viability assay (AID 1918981); also: nearly all actives have a fitted effect of over 35% in size; also: potency is read from the fitted curve at half-maximal effect
In short: as §2

[18] = Quantitative High-Throughput drug screen in 47 multiple myeloma cell lines against the NCATS MIPE library collection: LP1_DSMZ cell viability assay (AID 1918982); also: nearly all actives have a fitted effect of over 35% in size
In short: as §2

[19] = Quantitative High-Throughput drug screen in 47 multiple myeloma cell lines against the NCATS MIPE library collection: KMS34_JCRB cell viability assay (AID 1918985); also: nearly all actives have a fitted effect of over 40% in size; also: potency is read from the fitted curve at half-maximal effect
In short: as §2

Structure (SMILES) | Potency [1] | Potency [2] | Potency [3] | Potency [4] | Potency [5] | Potency [6] | Potency [7] | Potency [8] | Potency [9] | Potency [10] | Potency [11] | viability [12] | Potency [13] | Potency [14] | Potency [15] | Potency [16] | Potency [17] | Potency [18] | Potency [19] | Potency [12]
Nc1nc(Cl)nc2c1ncn2[C@@H]1O[C@H](CO)[C@@H](O)[C@H]1F | 0.833 µM (active) | 0.0264 µM (active) | 2.09 µM (active) | 0.0332 µM (active) | 0.0418 µM (active) | 0.0526 µM (active) | 0.0743 µM (active) | 1.48 µM (active) | 1.48 µM (active) | – | – | – | – | – | – | – | – | – | – | –
CCC(=O)OCC(=O)[C@@]1(OC(=O)CC)[C@@H](C)C[C@@H]2[C@H]3CCC4=CC(=O)C=C[C@]4(C)[C@@]3(F)[C@@H](O)C[C@@]21C | 10.5 µM (active) | – | – | inactive | – | 1.05 µM (active) | – | 14.8 µM (active) | inactive | 2.64 µM (active) | inactive | 97.1% | – | – | – | – | – | – | – | –
Cc1cc(C(C)Nc2ccccc2)c2nc(N3CCOCC3)cc(=O)n2c1 (stereo not drawn) | 16.6 µM (active) | 10.5 µM (active) | inactive | – | – | – | – | 20.9 µM (active) | inactive | – | inactive | – | inactive | 0.332 µM (active) | 2.09 µM (active) | – | – | – | – | –
CN1CCN2c3ncccc3Cc3ccccc3C2C1 (stereo not drawn) | inactive | inactive | – | inactive | inactive | – | – | – | – | – | inactive | – | – | – | – | inactive | inactive | inactive | inactive | –
CC(=O)N1CCN(c2ccc(OCc3nn(C)c(C)c3-c3cccc4c(CCCOc5cc(C)c(Cl)c(C)c5)c(C(=O)O)n(Cc5cccnc5)c34)cc2)CC1 | 18.7 µM (active) | 2.96 µM (active) | – | 2.96 µM (active) | 20.9 µM (active) | 18.7 µM (active) | 20.9 µM (active) | – | 20.9 µM (active) | – | inactive | – | 20.9 µM (active) | 14.8 µM (active) | 0.833 µM (active) | 18.7 µM (active) | 20.9 µM (active) | inactive | – | –
Cc1ccc(C2=Nc3ccc(Cl)cc3OC2)cc1 | 4.18 µM (active) | – | 18.7 µM (active) | inactive | inactive | – | – | 10.5 µM (active) | 9.35 µM (active) | – | inactive | – | – | – | 1.32 µM (active) | inactive | inactive | – | 6.62 µM (active) | –
CC[C@H]1OC(=O)[C@H](C)[C@@H](O[C@H]2C[C@@](C)(OC)[C@@H](O)[C@H](C)O2)[C@H](C)[C@@H](O[C@@H]2O[C@H](C)C[C@H](N(C)C)[C@H]2O)[C@](C)(O)C[C@H](C)C(=NOCOCCOC)[C@H](C)[C@@H](O)[C@]1(C)O | inactive | inactive | – | inactive | – | – | – | inactive | – | – | inactive | – | – | 20.9 µM (active) | – | – | inactive | – | inactive | –
O=C(NC[C@H](O)CO)c1ccncc1Nc1ccc(I)cc1F | 14.8 µM (active) | 0.0526 µM (active) | inactive | 8.33 µM (active) | – | – | – | 18.7 µM (active) | – | – | 0.0935 µM (active) | – | – | 18.7 µM (active) | 0.209 µM (active) | – | 13.2 µM (active) | inactive | 1.18 µM (active) | 8.33 µM (active)
CCCCC(F)(F)[C@@]1(O)CC[C@H]2[C@H](CC(=O)[C@@H]2CCCCCCC(=O)O)O1 | inactive | 0.418 µM (active) | – | inactive | inactive | inactive | 0.235 µM (active) | inactive | inactive | – | inactive | 97.7% | – | – | – | inactive | inactive | inactive | – | –
